High-throughput results (PubChem BioAssay)
In the library only some 7.5% were active in any assay of this set; here they are far more common.
SMN2 splice up: SMN2 splice variant enhancement. actives 2.8% (n = 210,000). Potency, µM (titrated, usually from 46.1 µM), usual class: activators. AID 1458. HEK293 SMN2-luciferase splicing reporter, luminescence, 30-36 h; also: nearly all actives have a fitted effect of over 55% in size
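qHTS luciferase splicing reporter: luminescence rises when SMN2 exon 7 is included in transfected HEK293 cells. Compound exposure lasted 30-36 h at 37C, with 4.5 mM final sodium butyrate as control, followed by a ONE-Glo read.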
FLuc modulator: counter-screen for miR-21 project: firefly luciferase inhibitors or activators; actives 6.9% (n = 360,000); AID 588342; P08659; Potency, µM (series often up to 57.5 µM), actives largely listed as inhibitors; purified FLuc, Km substrates, luminescence inhibition; also: nearly all actives have a fitted effect of over 55% in size
Target sequence (P08659 whole entry, looked up): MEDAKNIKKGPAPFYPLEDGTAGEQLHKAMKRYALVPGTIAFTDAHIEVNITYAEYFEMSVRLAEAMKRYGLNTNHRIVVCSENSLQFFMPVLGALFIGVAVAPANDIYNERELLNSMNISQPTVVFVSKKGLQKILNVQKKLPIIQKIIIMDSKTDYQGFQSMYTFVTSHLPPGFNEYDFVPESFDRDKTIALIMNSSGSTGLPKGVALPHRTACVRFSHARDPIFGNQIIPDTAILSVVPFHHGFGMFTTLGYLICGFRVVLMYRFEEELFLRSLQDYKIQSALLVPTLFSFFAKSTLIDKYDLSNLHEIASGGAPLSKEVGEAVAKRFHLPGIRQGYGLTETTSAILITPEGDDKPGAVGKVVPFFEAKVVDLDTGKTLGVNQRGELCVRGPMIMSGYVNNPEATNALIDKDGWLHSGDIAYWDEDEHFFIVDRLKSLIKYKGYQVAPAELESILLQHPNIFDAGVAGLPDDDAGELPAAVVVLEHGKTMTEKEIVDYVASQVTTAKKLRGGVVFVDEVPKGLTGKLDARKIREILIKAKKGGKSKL
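Purified P. pyralis luciferase, 10 nM final, with Km-level 10 uM D-luciferin and 10 uM ATP in 50 mM Tris acetate pH 7.5, 10 mM Mg acetate, 0.01% Tween-20, 0.05% BSA; 6-point qHTS titration about 60 µM downward; luminescence read.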
NPC1 promoter act: activates the NPC1 promoter. Huh7 NPC1 promoter luciferase reporter, 24 h. Potency, µM (highest dose often 9.22 µM), actives largely listed as activators. actives 2.4% (n = 320,000). AID 485313; also: nearly all actives have a fitted effect of over 60% in size
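Compounds in DMSO were transferred onto Huh7 NPC1-luciferase reporter cells pre-incubated 2 h; after 24 h at 37 °C, Amplite reagent was dispensed and luminescence recorded 10 min later.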
KinaseGlo FLuc: blocks Kinase-Glo luciferase, a counter-screen artifact; Q27757; Kinase-Glo luciferase, ATP luminescence, 8 min; Potency, µM (highest dose often 38.3 µM), actives largely listed as inhibitors; actives 0.28% (n = 200,000); also: nearly all actives have a fitted effect of over 60% in size
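Compounds were added to a substrate mix at pH 7.2 (50 mM imidazole, 10 uM ATP, within the enzyme's linear range), followed by Kinase-Glo detection reagent; luminescence was measured after 8 minutes at ambient temperature.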
Rab9 prom act: Rab9 promoter activation | Huh7 Rab9 promoter-luciferase reporter, luminescence, 24 h | Potency, µM (highest dose often 9.22 µM), hits mostly activators | AID 485297 | actives 2.8% (n = 320,000); also: nearly all actives have a fitted effect of over 60% in size
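Stable Rab9-luc Huh7, 1500 cells/well, 2 h settle; cmpd in DMSO, 24 h, 37 °C/5% CO2; luciferase reagent 10 min RT; luminescence.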
ELG1 genotoxic: inducers of genotoxicity in HEK293T ELG1-luciferase cells | HEK293T ELG1-luciferase reporter, luminescence, 16 h | Potency, µM (series often up to 46 µM), usual class: activators | actives 1.3% (n = 330,000) | AID 504466; also: nearly all actives have a fitted effect of over 60% in size
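HEK293T cells expressing luciferase-tagged ELG1 were treated with compound or DMSO for 16 hr at 37°C. Luciferase activity was then read after 30 min with ONE-Glo at room temperature; rising signal flags genetic stress.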
A number is an active result; . = inactive; ? = inconclusive; / = no result shown; [ ] = another dose, or the depositor's remark. Calls follow the shape of the dose curve; as a rule, active = well fitted curve in the direction sought with a large enough effect; inconclusive = small, poorly fitted or top-dose-only effect, or another doubt; inactive = no such curve, though single readings can be large; an effect the other way counts as inactive or inconclusive.

SMILES | SMN2 splice up | FLuc modulator | NPC1 promoter act | KinaseGlo FLuc | Rab9 prom act | ELG1 genotoxic
COc1ccc(N2CC(NC(=O)CCCc3ccccc3)CC2=O)cc1 (stereo not drawn) | / | . | / | / | / | /
Cc1cc(C)c(S(=O)(=O)NCC2CCC(C(=O)NCCc3ccccc3)CC2)c(C)c1 (stereo not drawn) | / | . | / | / | / | /
O=C(CSc1nc2ncccc2[nH]1)Nc1ccc2c(c1)OCO2 | / | ? | . | / | . | .
Cc1ccc(-c2cc(C(=O)Nc3cc(C)ccc3O)no2)cc1 | / | ? | ? | / | ? | .
Cc1c(C(=O)N(C)C)sc2c1c(=O)n(-c1ccc(Cl)c(Cl)c1)c(=O)n2Cc1ccc(F)cc1 | / | . | / | / | / | /
O=S(=O)(c1ccc(F)cc1)N1CCN(c2nc(-c3ccc(F)cc3)cs2)CC1 | . | . | . | . | . | .
COc1cccc(CSc2nc(-c3ccccc3F)nc3c2Cc2c(CO)cnc(C)c2O3)c1 | / | . | / | / | / | /
Cc1ccc(C(=O)Nc2cccc(C(=O)NCc3ccccc3)c2)cc1 | . | 8.5µM | . | . | . | .
Cc1cc(C(=O)COC(=O)c2ccc[nH]c2=O)c(C)n1C | . | 9.53µM | . | . | . | ?
COc1ccc(/C=N/Nc2cc(C)nc(N3CCOCC3)n2)cc1 | / | 2.4µM | . | / | . | .
CCN(CCn1cccn1)C(=O)c1cc(COc2cc(C)ccc2C)on1 | / | 9.53µM | 3.55µM | / | 3.55µM | ?
Cc1cc(CN(C)C(=O)c2cc(COc3ccc(F)cc3Cl)on2)n[nH]1 | / | 16.9µM | . | . | ? | ?
CC(C)Oc1ccc(C(=O)N/N=C/c2ccc(-c3ccc(S(=O)(=O)Nc4ncccn4)cc3)o2)cc1 | . | 27µM | . | . | . | .
CCCCn1c(NCc2cc(Cl)ccc2O)nc2ccccc21 | / | . | / | / | / | /
Cc1ccc(C(=O)Nc2ccc3c(c2)CCC3)o1 | 4.5µM | 4.3µM | 3.2µM | 13µM | 2.8µM | 3.3µM
O=C(OC(c1ccccc1)c1nccc2ccccc12)c1cccc([N+](=O)[O-])c1 (stereo not drawn) | . | ? | . | . | . | ?
CC(C)=CCC1=C(O)c2ccccc2C(=O)C1=O | 4µM | / | / | . | / | /
O=C(Nc1ccc(Cl)cc1[N+](=O)[O-])c1ccc2c(c1)OCCO2 | / | ? | 0.56µM | / | 0.45µM | 4.1µM
N=C1/C(=C\c2ccc(SCc3ccccc3)o2)C(=O)N=C2SC=NN12 | . | 13.5µM | . | . | . | .
O=C(N/N=C/c1ccc([N+](=O)[O-])s1)c1ccccc1 | . | . | . | . | . | .
CC(=O)c1cccc(-c2csc(N3CCC(C(N)=O)CC3)n2)c1 | / | 17µM | 1.3µM | / | 0.4µM | .
Cc1ccc(NC(=O)c2ccc([N+](=O)[O-])o2)cc1C | . | 21µM | . | . | ? | .
CCOC(=O)C(=O)N/N=C/c1ccc(F)cc1 | / | 13µM | . | / | . | .
CCC(=O)N(CC)C1=C(O)c2ccccc2C(=O)C1=O | . | ? | . | . | . | .
CCN(CC)C(=O)CSc1ncnc2c(-c3cccs3)nsc12 | . | .[2.3 µM] | ? | . | 3.2µM | .
SMILES | SMN2 splice up | FLuc modulator | NPC1 promoter act | KinaseGlo FLuc | Rab9 prom act | ELG1 genotoxic
COc1ccc(OC)c(-c2nn(-c3ccccc3)cc2C(=O)N2CCc3ccccc3C2)c1 | / | . | . | / | . | .
Cc1ccc(O)c(NC(=O)c2noc3c2CCCC3)c1 | 11µM | 8.5µM | / | / | / | /
CC(C)[C@H]1COC(c2cccc([N+](=O)[O-])c2)=N1 | / | / | / | . | / | /
Cc1cc(C(=O)CSc2nnc(Nc3ccccc3)s2)c(C)n1CC1CCCO1 (stereo not drawn) | . | 11µM | . | . | . | .
C=CC1=C(C(=O)O)N2C(=O)[C@@H](NC(=O)C(N=O)c3csc(N)n3)[C@H]2SC1 (stereo partly drawn) | / | / | / | . | / | /
CCCNC(=O)c1ccc(-c2nc(CS(=O)(=O)c3ccc(C)cc3)c(C)o2)cc1 | / | . | / | / | / | /
Cc1nc(NC(=O)Nc2ccc(Cl)cc2)sc1C | ? | ? | . | . | 3.2µM | .
COc1ccc(CC(=O)Nc2ccc(-c3cn4ccccc4n3)cc2)cc1 | ? | 3.4µM | ? | . | 3.2µM | ?
CC(C)[C@@H](CC(=O)N[C@@H]1CCNC[C@H]1C(=O)N[C@H](CC(=O)N[C@@H](CCC(=O)O)CC(=O)O)Cc1ccccc1)NC(=O)C[C@H](Cc1c[nH]c2ccccc12)NC(=O)[C@@H]1CNCC[C@H]1N | . | / | / | . | / | /
COCCCn1c(SCC(=O)OC2CCCCC2)nnc1-c1ccco1 | . | 12µM | . | . | . | .
O=c1oc2c(CN3CCN(CCO)CC3)c(O)ccc2cc1-c1ccccc1 | / | . | / | / | / | /
CC1CCc2sc(C(=O)NC3CCCCC3)cc2C1 (stereo not drawn) | / | ? | 1.78µM | / | 3.55µM | ?
O=C(NNC(=O)c1ccc(Cl)cc1Cl)c1ccncc1 | ? | 13µM | . | . | . | .
CC(C)c1ccc(NC(=O)COC(=O)C2CCCCC2)cc1 | / | 1.2µM | . | / | . | .
Cc1ccc(-c2nc(CCNC(=O)c3ccco3)cs2)cc1 | / | 17µM | . | / | . | .
COc1cc(/C=N/NC(=O)c2cccc([N+](=O)[O-])c2)ccc1OCc1ccc(C)cc1 | ? | 21µM | . | . | . | ?
Cn1c(CNc2ccc(O)cc2)nc2ccccc21 | / | 13µM | ? | / | ? | ?
Cc1ccc(C)c(N2CCN(C(=O)CSCc3ccccc3Cl)CC2)c1 | / | . | / | / | / | /
N[C@@](C(=O)O)(c1ccc(P(=O)(O)O)cc1)C1CC1 | / | / | / | . | / | /
Cc1ccc2nc3c(cc(C#N)c(=O)n3-c3nnc(SCc4ccccc4)s3)c(=O)n2c1 | . | . | / | / | / | /
CC1CCN(C2=NC(=O)/C(=C/c3cccc(O)c3)S2)CC1 | / | ? | . | / | . | .
COc1cc(/C=N/Nc2ccc(C(F)(F)F)cn2)ccc1O | . | ? | . | . | . | .
CCc1ccc(-c2cc3c(=O)n(CC(=O)NCCCN4CCC(Cc5ccccc5)CC4)nc(C)n3n2)cc1 | / | ? | . | / | . | .
CC(=O)c1ccc(S(=O)(=O)Nc2cccc(-c3ccc(N4CCOCC4)nn3)c2)cc1 | / | 2.7µM | ? | / | ? | .
O=C(NC(=S)Nc1ccccn1)c1cccc([N+](=O)[O-])c1 | / | 24µM | 1.3µM | / | 1.6µM | ?
SMILES | SMN2 splice up | FLuc modulator | NPC1 promoter act | KinaseGlo FLuc | Rab9 prom act | ELG1 genotoxic
N=C1/C(=C\c2ccc(OC(=O)c3ccccc3)cc2)C(=O)N=C2SC(N3CCOCC3)=NN12 | / | ? | . | / | . | .
COc1ncnc2c1cnn2-c1ccccc1 | . | ? | / | . | / | /
Cc1ccc(N2CC(C)Cn3c2nc2c3c(=O)n(Cc3cccc(Cl)c3)c(=O)n2C)cc1 (stereo not drawn) | / | . | / | / | / | /
CCOc1c(O)ccc(/C=C2\SC(=S)NC2=O)c1[N+](=O)[O-] | . | 13µM | . | . | . | .
Nc1[nH]c(=O)[nH]c(=O)c1N=Nc1ccccc1Cl | / | ? | . | / | . | .[9.26 µM]
CCOc1cc(/C=N/Nc2nc(Nc3ccccc3)nc(N3CCCCC3)n2)ccc1OCC(=O)O | . | 1.1µM | . | . | . | .
CCOC(=O)Cc1ccc(NC(=O)N2CC(CC)Oc3ccccc32)cc1 (stereo not drawn) | / | . | / | / | / | /
COC/C=C/C1=CC2=CC(=O)C(C)(OC(=O)CCc3ccccc3)C(=O)C2=CO1 (stereo not drawn) | . | / | / | . | / | /
COC(=O)c1ccccc1NC(=O)Cn1c(=O)n(CCCC(=O)NCc2ccccc2Cl)c(=O)c2ccccc21 | . | . | / | / | / | /
